Here are results for 14 molecules from PubChem BioAssay.

For orientation: inhibition means the drop in the measured response relative to a control, in per cent.

Test [1] in a line: inhibitors of TNFa-induced NFkB p65 translocation, primary screen, imaging, HUVEC, MLSMR starter and 10KST1 sets (AID 438;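 active means inhibition above 20% together with a positive visual image hit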;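 further: compound added about 3h40 before a 20 min TNFalpha stimulation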;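 on inhibition: signal is the nuclear over cytoplasmic p65 intensity ratio per well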). The note with it: HUVEC TNFa-induced p65 nuclear translocation; cell count: measured here: nuclei count (cytotoxicity indicator), at 2.08 µM; inhibition: at 2 µM, stronger effect = higher value, 0% TNFa-plus-vehicle, 100% no-TNFa wells.
Test [2] is described as follows: inhibitors of mutant huntingtin aggregation, primary screen, imaging, exon1htt(103Q)mCFP cells, high-content imaging (AID 483;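 active means visual image review flags a hit and inhibition of aggregation exceeds 20%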;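 further: compound exposure lasted 3 days before fixation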;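 on nuclei count: percent of the per-plate median nuclei count of sample wells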). The settings on record: exon1htt(103Q)mCFP cell line, aggregate imaging, at 2 µM; inhibition of aggregation: stronger effect = higher value; nuclei count: measured here: cell count, toxicity.
Test [3] can be described thus: inhibitors of E-selectin induction by TNFa, primary screen, imaging, HUVEC, immunofluorescence, MLSMR starter and 10KST1 sets (AID 487).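 On inhibition: signal is fraction of cell area covered by stained E-selectin grains.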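 On nuclei count: 100% = median nuclei count of all wells on the same plate.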 The note with it: HUVEC TNFalpha-induced E-selectin immunofluorescence imaging, at 2 µM; inhibition: stronger effect = higher value; nuclei count: measured here: cell number, toxicity.
In test [4] the target is Voltage-gated potassium channel subunit beta-2 (Rattus norvegicus) (UniProt P62483). The test can be described thus: KvBeta enzyme negative modulators, primary screen, biochemical, NADPH fluorescence (AID 622;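 active means fluorescence slope higher than the sample average by over 3 SD, cut at about -0.22 in these data, passing the limit was not always enough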;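 further: slope of raw intensity against log time taken from 70 to 1610 s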). The note with it: recombinant KvBeta, 4-cyanobenzaldehyde reduction, at 10 µM, stronger effect = higher value.
Test [5] has the same target. In words: KvBeta positive modulators, primary screen, biochemical, NADPH fluorescence (AID 623;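 active means NADPH fluorescence slope more negative than the mean of all samples by about 3 SD, 99.7% confidence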;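 further: fluorescence intensity change per second fitted from 20 to 320 s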). The note with it: Recombinant KvBeta, NADPH fluorescence decrease slope, 10 min; at 10 µM; stronger effect = lower value.
In test [6] the target is Alpha-2C adrenergic receptor (Homo sapiens) (UniProt P18825). The test can be described thus: modulators of alpha2C/GIRK thallium flux, primary screen, cell-based, HEK293 alpha2C/GIRK1/2 (AID 624;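 active means fluorescence slope after compound addition differing from the mean of all screened samples at 99.7% confidence, in either direction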;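 further: slope of fluorescence ratio to pre-addition baseline per second over 15 to 24 s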). The note with it: thallium flux BTC fluorescence, at 10 µM, actives lie on both sides.
Test [7] can be described thus: inhibitors of Sendai virus-induced IRF3 signaling, primary screen, TLR/RLR signaling modifier project, cell-based, Sendai virus stimulus, luciferase, 10K MLSCN set (AID 602276;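 active means inhibition at or above 50% at 10 µM; inactive means inhibition below 50%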;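 further: firefly luciferase from ISG56 promoter only with Renilla not read in this screen; 0% = Sendai virus plus DMSO and 100% = medium plus DMSO without virus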). The settings on record: HEK293 RL24 IRF3 luciferase reporter, at 10 µM, stronger effect = higher value.
Test [8] in a line: inhibitors of poly I:C-induced TLR3 signaling, primary screen, cell-based, poly I:C stimulus, luciferase, 10K MLSCN set (AID 602277;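 active means inhibition of the reporter signal at or above 50%; inactive means inhibition below 50%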). The settings on record: HEK293-TLR3 RL24 IRF3 luciferase reporter, at 10 µM, stronger effect = higher value. (In general: Reporter assays use an easily measured gene product as a stand-in for the process of interest.)

Structures are written as SMILES. The source made the active and inactive calls.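 How the source made its calls, unless noted: active means visually confirmed hit in the image check and inhibition above 20%; inconclusive means visually confirmed hit but inhibition not above 20%; inactive means no visual hit in the image check.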

Alpha-2C adrenergic receptor (Homo sapiens), sequence (P18825 whole entry, looked up): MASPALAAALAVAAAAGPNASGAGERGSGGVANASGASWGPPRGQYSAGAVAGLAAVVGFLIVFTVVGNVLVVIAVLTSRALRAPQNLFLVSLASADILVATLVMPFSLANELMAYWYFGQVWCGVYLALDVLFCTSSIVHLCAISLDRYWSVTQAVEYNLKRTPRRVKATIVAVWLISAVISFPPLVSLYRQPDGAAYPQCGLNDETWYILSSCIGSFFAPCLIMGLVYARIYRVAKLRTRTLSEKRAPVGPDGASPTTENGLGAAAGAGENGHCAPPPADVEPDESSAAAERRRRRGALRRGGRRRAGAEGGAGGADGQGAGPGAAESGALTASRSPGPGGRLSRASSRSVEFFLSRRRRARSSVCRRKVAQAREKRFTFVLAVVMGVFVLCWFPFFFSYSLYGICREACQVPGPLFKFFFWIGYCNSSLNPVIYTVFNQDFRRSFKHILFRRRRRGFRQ
Voltage-gated potassium channel subunit beta-2 (Rattus norvegicus), sequence (P62483 whole entry, looked up): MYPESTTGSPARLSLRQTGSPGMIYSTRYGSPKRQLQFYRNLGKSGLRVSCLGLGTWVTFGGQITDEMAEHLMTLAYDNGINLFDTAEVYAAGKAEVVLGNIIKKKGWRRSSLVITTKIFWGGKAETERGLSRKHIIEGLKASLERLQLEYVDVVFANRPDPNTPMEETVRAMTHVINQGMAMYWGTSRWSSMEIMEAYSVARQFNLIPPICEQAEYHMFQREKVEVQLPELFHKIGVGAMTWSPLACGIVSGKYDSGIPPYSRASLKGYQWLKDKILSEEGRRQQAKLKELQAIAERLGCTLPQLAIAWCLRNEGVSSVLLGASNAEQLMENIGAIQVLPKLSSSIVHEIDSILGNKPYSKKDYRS

Turning to `Cn1cc(-c2nc3ccccc3[nH]2)c2ccccc21`, the cell count in test [1] was determined as 250. For the same molecule, the inhibition in test [1] was 2.1% (inactive); in test [3], 55.1% (inactive); in test [7], -9.53% (inactive); in test [8], -51.2% (inactive). In addition, in test [2], the inhibition of aggregation was 33.7% (inactive). The nuclei count in test [2] came out at 82.6%; in test [3], 83.3%. Besides, in test [4], the fluorescence slope was -0.416 (inactive). Moreover, in test [5], the NADPH fluorescence slope was -6e-05 (inactive). For the same molecule, in test [6], the slope was 0.00369 (inactive).
Take `CCCCCOC(=O)C1=C(C)N(C)C(=O)NC1c1cc(Br)c(O)c(OC)c1` (centres undefined): the cell count in test [1] turned out to be 563. Also, the inhibition in test [1] is -9.9% (inactive); in test [3], 25.8% (inactive); in test [7] it was 1.53% (inactive); in test [8] it was 21.1% (inactive). Further, the inhibition of aggregation in test [2] was -39.7% (inactive). Also, the nuclei count in test [2] and in test [3] was 105% each time. Further, the fluorescence slope in test [4] is -0.624 (inactive). In test [5], the NADPH fluorescence slope is 5.7e-06 (inactive). Besides, the slope in test [6] is 0.0067 (inactive).
As to `COc1cc2c(=O)nc3n(c2cc1OC)C(c1ccccc1)N=C(N)N3` (centres undefined), the cell count in test [1] amounted to 398. For the same molecule, the inhibition in test [1] was -11.9% (inactive); in test [3], 0.3% (inactive); in test [7], 17.6% (inactive); in test [8], 23.9% (inactive). Besides, in test [2], the inhibition of aggregation was 17.7% (inactive). The nuclei count amounted to 86.3% in test [2] and 98.2% in test [3]. Also, the fluorescence slope in test [4] was -0.312 (inactive). Also, the NADPH fluorescence slope in test [5] was -2.8e-05 (inactive). Moreover, in test [6], the slope is 0.00451 (inactive).
Take `COc1ccc(CCNC(=O)CSc2nncn2N)cc1OC`: the cell count in test [1] was found to be 641. For the same molecule, the inhibition in test [1] was -3.2% (inactive); in test [3] it was -29.4% (inactive); in test [7], 12.1% (inactive); in test [8], 21.1% (inactive). Moreover, the inhibition of aggregation in test [2] is 24.1% (inactive). In addition, the values for the nuclei count in test [2] and in test [3] were 81.6% and 122%, respectively. In addition, the fluorescence slope in test [4] was -0.345 (inactive). In addition, the NADPH fluorescence slope in test [5] was -1.6e-05 (inactive). Moreover, in test [6], the slope is 0.00364 (inactive).
`COCCSc1nnc(NC(=O)Cc2ccccc2OC)s1`: the cell count in test [1] turned out to be 660. Further, the inhibition in test [1] was -15.1% (inactive); in test [3], -30.7% (inactive); in test [7] it was 16.6% (inactive); in test [8], 25.8% (inactive). In addition, in test [2], the inhibition of aggregation was 5.4% (inactive). In addition, the nuclei count in test [2] was determined as 94.2%; in test [3], 103%. Further, the fluorescence slope in test [4] is -0.411 (inactive). Moreover, in test [5], the NADPH fluorescence slope was -5.1e-05 (inactive). The slope in test [6] was 0.00483 (inactive).
Consider `O=C(O)CCCC(=O)Nc1nc(-c2ccc(F)cc2)cs1`, for which the cell count in test [1] turned out to be 392. For the same molecule, the inhibition in test [1] was -1.3% (inactive); in test [3], -90.5% (inactive); in test [7], 6.78% (inactive); in test [8] it was 14.9% (inactive). Further, the inhibition of aggregation in test [2] was -6.1% (inactive). The nuclei count turned out to be 94.3% in test [2] and 141% in test [3]. Further, in test [4], the fluorescence slope was -0.327 (inactive). Further, the NADPH fluorescence slope in test [5] was -1.1e-05 (inactive). In test [6], the slope was 0.00291 (inactive).
`Cn1c(-c2ccc(C(C)(C)C)cc2)n[nH]c1=S`: the cell count in test [1] stood at 647. Also, the inhibition was -5.8% (inactive) in test [1], 47.5% (inactive) in test [3], -11.8% (inactive) in test [7] and -25.2% (inactive) in test [8]. Besides, the inhibition of aggregation in test [2] is -4.8% (inactive). In addition, the results for the nuclei count in test [2] and in test [3] were 77.2% and 79.7%, respectively. The fluorescence slope in test [4] is -0.46 (inactive). Moreover, the NADPH fluorescence slope in test [5] was -0.000112 (inactive). Moreover, in test [6], the slope is 0.00619 (inactive).
Consider `O=C(OCc1ccccc1F)c1ccc2c(c1)OCCO2`, for which the cell count in test [1] was 372. Further, the inhibition is 3.4% (inactive) in test [1], -0.9% (inactive) in test [3], -0.266% (inactive) in test [7] and -113% (inactive) in test [8]. Also, in test [2], the inhibition of aggregation is -14.1% (inactive). The nuclei count in test [2] was 103%; in test [3] it was 90.8%. Besides, in test [4], the fluorescence slope was -0.448 (inactive). Moreover, in test [5], the NADPH fluorescence slope is -8.7e-06 (inactive). The slope in test [6] was 0.00627 (inactive).
Take `CS(=O)(=O)N(Cc1nc2sc3c(c2c(=O)[nH]1)CCCC3)C1CCCCC1`: the cell count in test [1] worked out at 352. For the same molecule, the inhibition is 0.8% (inactive) in test [1], -6.2% (inactive) in test [3], 4.56% (inactive) in test [7] and 14.4% (inactive) in test [8]. The inhibition of aggregation in test [2] was -9.4% (inactive). The nuclei count in test [2] was 106%; in test [3] it was 110%. In addition, in test [4], the fluorescence slope was -0.612 (inactive). In addition, in test [5], the NADPH fluorescence slope is -4.9e-05 (inactive). In test [6], the slope was 0.00352 (inactive).
As for `CCCC(CCC)C(=O)NCCN1CCOCC1`, the cell count in test [1] is 412. Moreover, the inhibition is -2% (inactive) in test [1], -22.1% (inactive) in test [3], 11% (inactive) in test [7] and 28.6% (inactive) in test [8]. Moreover, in test [2], the inhibition of aggregation is 6.3% (inactive). The nuclei count in test [2] was 97%; in test [3] it was 90.6%. Moreover, in test [4], the fluorescence slope was -0.494 (inactive). Moreover, the NADPH fluorescence slope in test [5] was -3.5e-05 (inactive). Further, in test [6], the slope was 0.0054 (inactive).
Regarding `Cc1c(NC(=O)c2noc3c2CCc2ccccc2-3)c(=O)n(-c2ccccc2)n1C`, the cell count in test [1] came out at 620. Also, the inhibition in test [1] was -3.4% (inactive); in test [3], -79.6% (inactive); in test [7], 2.37% (inactive); in test [8] it was -5.2% (inactive). The inhibition of aggregation in test [2] is -4.3% (inactive). The figures for the nuclei count in test [2] and in test [3] were 110% and 116%, respectively. For the same molecule, in test [4], the fluorescence slope is -0.474 (inactive). Moreover, in test [5], the NADPH fluorescence slope is 2.6e-05 (inactive). In addition, the slope in test [6] was 0.0062 (inactive).
As for `O=C(C1CC1)N1CCC(c2nc(-c3ccc(S(=O)(=O)NCC4CCCO4)cc3)no2)CC1` (centres undefined), the cell count in test [1] was 334. For the same molecule, the inhibition in test [1] was -3% (inactive); in test [3], -43.6% (inactive); in test [7], -27.5% (inactive); in test [8], -49.4% (inactive). The inhibition of aggregation in test [2] is -20.7% (inactive). Moreover, the nuclei count in test [2] was found to be 143%; in test [3], 91.9%. For the same molecule, the fluorescence slope in test [4] was -0.491 (inactive). Further, the NADPH fluorescence slope in test [5] was 3.5e-06 (inactive). Further, in test [6], the slope is 0.00666 (inactive).
With `COCC(=O)N(C)c1nnc(-c2ccccn2)s1`, the cell count in test [1] was 433. Further, the inhibition in test [1] is 1.4% (inactive); in test [3] it was -12.1% (inactive); in test [7], -7.53% (inactive); in test [8], -17.6% (inactive). Moreover, in test [2], the inhibition of aggregation was 16.5% (inactive). Moreover, the results for the nuclei count in test [2] and in test [3] were 84.4% and 107%, respectively. The fluorescence slope in test [4] was -0.167 (inactive). For the same molecule, the NADPH fluorescence slope in test [5] is -1.3e-05 (inactive). The slope in test [6] is 0.0059 (inactive).
In the case of `CCCC(=O)Nc1nc2ccc(S(N)(=O)=O)cc2s1`, in test [1], the cell count came out at 718. Further, the inhibition is -1.8% (inactive) in test [1], -9.7% (inactive) in test [3], -18.7% (inactive) in test [7] and -57.7% (inactive) in test [8]. In addition, the inhibition of aggregation in test [2] was -16.5% (inactive). The nuclei count in test [2] was found to be 102%; in test [3], 100%. The fluorescence slope in test [4] was -0.406 (inactive). The NADPH fluorescence slope in test [5] was 5.8e-05 (inactive). In addition, the slope in test [6] is 0.00596 (inactive).
